Assay results as given in PubChem BioAssay (EPA / NIEHS).
“And” between values parts separate entries of the source, which are not always exact repeats. Equal values may be shown once. Where a structure was tested more than once in an assay, its records may differ in their call. The source made the active and inactive calls. Rule for the calls: active = hit-call score of the fitted dose curve at least 0.9, where 1 is the maximum; inactive = score below 0.9.

Tests used:
[1] = APR_HepG2_CellLoss_72hr: Apredica 72-hour HepG2 Assay for Cell Loss (AID 2282915); conditions: high-content imaging
Procedure, shortened: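 Cell number comes from Hoechst 33342-labelled nuclei, imaged at 20x after 3.7% formaldehyde fixation. Dosing was 0.39–200 uM, ten concentrations in duplicate, 0.5% DMSO final, for 72 h. Bidirectional fit relative to DMSO baseline.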

[2] = APR_HepG2_P-H2AX_72hr: Apredica 72-hour HepG2 Assay for H2AX Phosphorylation (AID 2282916); conditions: imaging, actives raise or lower the signal;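 note: phospho-histone H2A.x immunostain intensity per cell marking DNA damage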
Procedure, shortened: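 Phospho-histone H2A.x immunofluorescence, multiplexed with Hoechst and c-Jun, quantified by high-content imaging. Compounds applied to HepG2 for 72 h across ten concentrations (0.39–200 uM, 0.5% DMSO), in duplicate; DMSO baseline.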

[3] = APR_HepG2_MitoMembPot_72hr: Apredica 72-hour HepG2 Assay for Mitochondrial Membrane Potential (AID 2282917); conditions: imaging, actives raise or lower the signal
Procedure, shortened: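 Membrane potential read by MitoTracker Red CMXRos (250 nM, 30 min, pre-fixation) fluorescence imaging of HepG2 after 72 hr exposure. Ten concentrations, 0.39–200 uM, duplicate wells, 0.5% DMSO; fitted in both directions against DMSO baseline.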

[4] = APR_HepG2_MicrotubuleCSK_72hr: Apredica 72-hour HepG2 Assay for Microtubule CSK Stabilty (AID 2282919); conditions: HepG2 microtubule cytoskeleton, high-content imaging, actives raise or lower the signal
Procedure, shortened: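 High-content imaging of alpha-tubulin staining in fixed HepG2 cells after 72 hr treatment with ten concentrations from 0.39 to 200 uM (0.5% DMSO). Fitting was bidirectional against DMSO; taxol served as positive control.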

[5] = APR_HepG2_P-H2AX_24hr: Apredica 24-hour HepG2 Assay for H2AX Phosphorylation (AID 2282920); conditions: high-content imaging, actives raise or lower the signal
Procedure, shortened: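 HepG2, 24 hr, cpd 0.39–200 uM (10 conc, duplicate), DMSO 0.5% v/v final. Fix 3.7% formaldehyde, Triton X-100 permeabilize, anti-phospho-H2A.x 1:200 + Hoechst 2 ug/mL. Imaged, bidirectional fit vs DMSO.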

[6] = APR_HepG2_StressKinase_24hr: Apredica 24-hour HepG2 Assay for Stress Kinase (AID 2282922); conditions: HepG2 stress kinase (phospho-c-Jun) imaging, actives raise or lower the signal
Procedure, shortened: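 High-content imaging of phospho-c-Jun immunofluorescence in fixed, permeabilized HepG2 cells after 24 h dosing. Ten concentrations, 0.39 to 200 uM, run in duplicate at 0.5% v/v DMSO; gain or loss of signal versus DMSO.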

[7] = APR_HepG2_p53Act_72hr: Apredica 72-hour HepG2 Assay for p53 Activation (AID 2282923); conditions: high-content imaging, actives raise or lower the signal;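 note: average cellular p53 protein immunofluorescence intensity in HepG2 cells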
Procedure, shortened: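 After 72 h with compound (ten points, 0.39 to 200 uM, final DMSO 0.5% v/v), fixed HepG2 cells were labelled with sheep anti-p53 and Hoechst 33342 and imaged; gain or loss versus DMSO scored.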

[8] = APR_HepG2_MitoMass_72hr: Apredica 72-hour HepG2 Assay for Mitochondrial Mass (AID 2282924); conditions: high-content imaging, actives raise or lower the signal;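 note: MitoTracker Red CMXRos stain intensity per cell imaged as mitochondrial mass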
Procedure, shortened: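 Readout is imaged MitoTracker Red (250 nM, 30 min, pre-fixation) signal, fitted bidirectionally against DMSO baseline. Human HepG2 liver cells received compound 0.39–200 uM in duplicate for 72 hr, final DMSO 0.5%.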

[9] = APR_HepG2_NuclearSize_72hr: Apredica 72-hour HepG2 Assay for Nuclear Size (AID 2282925); conditions: high-content imaging, actives raise or lower the signal
Procedure, shortened: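 Nuclear size was read by high-content imaging of Hoechst 33342 stain after formaldehyde fixation. Compounds ran 72 h on HepG2 at 0.39 to 200 uM, with final DMSO 0.5% v/v. Curves fitted both directions relative to DMSO control.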

[10] = ATG_CRE_CIS: Attagene CIS-FACTORIAL HepG2 Assay for human cAMP Responsive Element (CRE) binding protein 3 (AID 2282926); conditions: HepG2 CRE cis-reporter, Attagene multiplexed mRNA; actives raise or lower the signal
Procedure, shortened: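 Assay format: transient reporter transfection of HepG2, 24 h treatment, total RNA isolation with DNase I step. Reporter abundance read by fluorescence after PCR and capillary separation; DMSO-normalised gain or loss fitting.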

[11] = biological target: CCAAT/enhancer-binding protein beta (Homo sapiens) (UniProt P17676); experiment: ATG_C_EBP_CIS: Attagene CIS-FACTORIAL HepG2 Assay for human CCAAT/Enhancer Binding Protein (C/EBP) beta (AID 2282927); conditions: HepG2 Attagene cis-factorial transcription factor reporter; actives raise or lower the signal
Procedure, shortened: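 Endogenous transcription factor activity in human liver HepG2 cells is inferred from induction of a CEBPB-linked reporter mRNA. Exposure lasts 24 h; activity is fitted in both directions relative to DMSO.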

[12] = ATG_CMV_CIS: Attagene CIS-FACTORIAL HepG2 Assay for human CMV (Internal Marker) (AID 2282928); conditions: HepG2 CMV promoter reporter, transcription factor profiling; actives raise or lower the signal;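 note: endpoint acts as a background internal control marker rather than a target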
Procedure, shortened: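 Reporter transcripts from transfected HepG2 cells are isolated after 24 h of chemical dosing, reverse-transcribed and amplified. Fragments labeled with 6-FAM are cut with HpaI and quantified by capillary electrophoresis; DMSO defines baseline.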

[13] = ATG_DR4_LXR_CIS: Attagene CIS-FACTORIAL HepG2 Assay for human Liver X Receptor (LXR), DR4 submotif (AID 2282929); conditions: HepG2 Attagene DR4 cis-reporter, mRNA transcription; actives raise or lower the signal
Procedure, shortened: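 Readout: reporter transcript fluorescence after RT-PCR and capillary electrophoresis, fitted bidirectionally against DMSO controls. Human HepG2 liver cells carried transiently transfected multiplexed reporter constructs; endogenous transcription factor activity measured 24 h post-dosing.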

[14] = biological target: Aryl hydrocarbon receptor (Homo sapiens) (UniProt P35869); experiment: ATG_Ahr_CIS: Attagene CIS-FACTORIAL HepG2 Assay for human Aryl Hydrocarbon Receptor (Ahr) (AID 2282930); conditions: HepG2 AhR cis-factorial reporter transcription; actives raise or lower the signal
Procedure, shortened: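 Transient MRTU transfection of HepG2 → 24 h compound exposure → total RNA, oligo(dT) RT → PCR, 6-FAM extension, HpaI cut → CE fluorescence. DMSO = baseline; bidirectional curve fit.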

[15] = ATG_AP_1_CIS: Attagene CIS-FACTORIAL HepG2 Assay for human Activator Protein 1 (AP-1) (AID 2282931); conditions: HepG2 Attagene cis-factorial AP-1 reporter mRNA; actives raise or lower the signal
Procedure, shortened: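 Reporter transcripts were measured 24 h after dosing by RT-PCR and capillary electrophoresis of fluorescent fragments. Cells: HepG2 carrying transfected cis-regulated reporter constructs reading endogenous factor activity. Gain or loss fitted against DMSO.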

[16] = ATG_AP_2_CIS: Attagene CIS-FACTORIAL HepG2 Assay for human Activator Protein 2 (AP-2) (AID 2282932); conditions: HepG2 AP-2 cis-reporter, Attagene transcription factor profiling; actives raise or lower the signal
Procedure, shortened: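 Endogenous transcription factor activity is reported through transfected multiplex reporter constructs in HepG2, after 24 h of compound exposure. Transcripts were quantified by RT-PCR and capillary electrophoresis of fluorescent fragments. Bidirectional fit against DMSO.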

[17] = ATG_BRE_CIS: Attagene CIS-FACTORIAL HepG2 Assay for human Bone Morphogenetic Protein (BMP) Response Element (BRE) (AID 2282933); conditions: HepG2 BMP response element reporter, Attagene transcription factor profiling; actives raise or lower the signal
Procedure, shortened: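 HepG2 cells transiently transfected with CIS reporter units (endogenous TF activity, BMP response element), dosed 24 h. Reporter mRNA quantified by RT-PCR, fluorescent labelling and capillary electrophoresis; bidirectional fit vs DMSO baseline.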

[18] = biological target: Retinoic acid receptor alpha (Homo sapiens) (UniProt P10276); experiment: ATG_DR5_RAR_CIS: Attagene CIS-FACTORIAL HepG2 Assay for human Retinoic Acid Receptor Alpha (RARE), DR5 submotif (AID 2282934); conditions: HepG2 Attagene cis-factorial RARE DR5 reporter, mRNA; actives raise or lower the signal;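 for AC50: reporter responds to endogenous RAR alpha beta and gamma in HepG2 not RARA alone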
Procedure, shortened: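 Transient MRTU transfection of HepG2; 24 h compound treatment; TriZol RNA, oligo(dT) RT, PCR, FAM labelling, capillary electrophoresis. Bidirectional fit vs DMSO. Endogenous TF activity at DR5 RARE.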

[19] = APR_HepG2_StressKinase_72hr: Apredica 72-hour HepG2 Assay for Stress Kinase (AID 2282921); conditions: HepG2 stress kinase (phospho-c-Jun) imaging, actives raise or lower the signal
Procedure, shortened: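 Stress kinase signal is phospho-c-Jun immunofluorescence (1:500 primary, Cy3 secondary) in fixed, permeabilized human HepG2 cells imaged at 20x. Exposure lasted 72 hr over ten concentrations from 0.39 to 200 uM, 0.5% DMSO, in duplicate. Bidirectional fit versus DMSO.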

Measured: AC50

Chain of CCAAT/enhancer-binding protein beta (Homo sapiens) (P17676 whole entry, looked up): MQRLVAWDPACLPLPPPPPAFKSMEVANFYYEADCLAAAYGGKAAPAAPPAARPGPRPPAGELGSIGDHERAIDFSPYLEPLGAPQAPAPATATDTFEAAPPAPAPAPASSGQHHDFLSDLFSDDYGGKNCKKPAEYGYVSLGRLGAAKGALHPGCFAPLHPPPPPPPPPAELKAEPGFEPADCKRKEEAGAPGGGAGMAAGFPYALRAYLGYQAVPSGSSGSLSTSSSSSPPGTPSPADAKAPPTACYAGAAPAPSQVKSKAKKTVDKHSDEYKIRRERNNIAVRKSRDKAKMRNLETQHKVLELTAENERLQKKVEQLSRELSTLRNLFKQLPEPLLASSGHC
Chain of Retinoic acid receptor alpha (Homo sapiens) (P10276 whole entry, looked up): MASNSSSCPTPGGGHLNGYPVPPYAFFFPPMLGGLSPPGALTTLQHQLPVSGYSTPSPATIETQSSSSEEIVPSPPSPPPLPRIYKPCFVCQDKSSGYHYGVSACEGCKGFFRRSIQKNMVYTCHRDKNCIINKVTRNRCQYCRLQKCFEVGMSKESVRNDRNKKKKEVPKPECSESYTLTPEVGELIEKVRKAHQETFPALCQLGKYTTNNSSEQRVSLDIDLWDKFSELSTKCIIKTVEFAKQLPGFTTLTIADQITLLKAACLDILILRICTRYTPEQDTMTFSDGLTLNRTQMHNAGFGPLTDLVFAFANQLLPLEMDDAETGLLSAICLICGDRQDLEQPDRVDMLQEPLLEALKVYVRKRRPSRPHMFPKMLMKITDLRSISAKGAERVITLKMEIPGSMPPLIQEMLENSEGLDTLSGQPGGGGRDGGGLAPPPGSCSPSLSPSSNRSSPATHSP
Chain of Aryl hydrocarbon receptor (Homo sapiens) (P35869 whole entry, looked up): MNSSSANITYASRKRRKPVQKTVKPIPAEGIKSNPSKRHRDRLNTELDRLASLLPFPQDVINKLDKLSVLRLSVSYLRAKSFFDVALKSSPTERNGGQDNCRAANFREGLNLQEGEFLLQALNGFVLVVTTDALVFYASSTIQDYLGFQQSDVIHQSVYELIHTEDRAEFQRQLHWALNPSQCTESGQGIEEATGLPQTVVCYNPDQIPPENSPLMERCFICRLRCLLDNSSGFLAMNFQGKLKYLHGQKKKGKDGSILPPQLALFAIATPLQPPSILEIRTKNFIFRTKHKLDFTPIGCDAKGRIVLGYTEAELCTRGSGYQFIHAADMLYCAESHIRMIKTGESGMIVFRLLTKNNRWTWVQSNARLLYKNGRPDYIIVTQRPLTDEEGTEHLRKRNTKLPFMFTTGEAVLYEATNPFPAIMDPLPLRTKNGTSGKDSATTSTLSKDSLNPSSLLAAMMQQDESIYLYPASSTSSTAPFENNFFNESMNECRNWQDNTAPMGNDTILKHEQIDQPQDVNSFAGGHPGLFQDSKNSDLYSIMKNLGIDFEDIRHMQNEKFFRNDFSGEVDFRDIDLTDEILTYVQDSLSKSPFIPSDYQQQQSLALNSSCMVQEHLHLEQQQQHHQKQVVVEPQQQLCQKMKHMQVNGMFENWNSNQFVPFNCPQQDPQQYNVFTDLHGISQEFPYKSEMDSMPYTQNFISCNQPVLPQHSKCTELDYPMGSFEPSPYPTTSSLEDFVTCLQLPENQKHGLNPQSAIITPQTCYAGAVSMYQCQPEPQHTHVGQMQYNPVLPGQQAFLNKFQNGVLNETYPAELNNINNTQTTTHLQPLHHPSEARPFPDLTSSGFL

COC(=O)CSc1cc(N=c2sc(=O)n3n2CCCC3)c(F)cc1Cl
active: [1] 98.9 µM
not listed: [18] | [19]
inactive: all other assays above

CC(C)CCCCCCc1ccc(O)cc1
inactive: [3] | [6] | [9] | [11] | [12] | [13] | [14] | [16] | [17] | [18]
active: [1] 28.8 µM | [2] 30.1 µM | [4] 62.1 µM | [5] 100 µM | [7] 29.7 µM | [8] 21.4 µM | [11] 18.1 µM and 15.4 µM | [12] 13.1 µM and 17.4 µM | [13] 15.9 µM and 21 µM and 16.6 µM | [14] 21 µM | [16] 18.2 µM and 17.2 µM | [17] 20.7 µM | [18] 11.1 µM

COc1c(Cl)ccc(Cl)c1C(=O)O
not listed: [7] | [15]
inactive: all other assays above
